Molecules are shown by their SMILES. Results filed as inconclusive are left out. A call without a number means that no potency is given here. Activity calls are given as the source filed them. Calls come from the whole dose curve; as a rule, active = well fitted inhibition curve with a large enough effect; inconclusive = small, poorly fitted or top-dose-only effect; inactive = flat fitted curve, though single readings scatter.

The target of the experiment is Calcium and integrin-binding protein 1 (Homo sapiens) (UniProt Q99828). Kind of experiment: Primary qHTS for Identification of Calcium Integrin Binding Protein 1 (CIB1) Competitor (AID 1508620).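 Note: GST tagged CIB1 binding a fluorescein labelled alphaIIb integrin peptide tracer; top concentration of the series differs between compounds.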 The following applies: CIB1-GST / FITC-alphaIIb peptide fluorescence polarization; series mostly up to 114 µM. In short, it runs like this: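 Fluorescence polarization competition: CIB1-GST (1 uM final) preincubated with compound 15 min at room temperature, then FITC-labeled alphaIIb peptide (100 nM final) added for another 15 min. Polarization read at Ex 480/Em 540.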
Calcium and integrin-binding protein 1 (Homo sapiens), sequence (Q99828 whole entry, looked up): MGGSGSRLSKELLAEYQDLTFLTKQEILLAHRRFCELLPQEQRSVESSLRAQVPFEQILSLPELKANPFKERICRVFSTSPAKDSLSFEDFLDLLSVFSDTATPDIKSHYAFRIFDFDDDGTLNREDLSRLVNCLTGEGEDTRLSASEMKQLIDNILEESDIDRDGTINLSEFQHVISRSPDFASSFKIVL
On to `O=S(=O)(Nc1ccccc1N1CCCCC1)c1ccc(Cl)s1`, for which the Potency entry is “inactive”. As to `Cc1cc(C)c(S(=O)(=O)n2cc(C)cc2C)c(C)c1`, the Potency result is “inactive”. In the case of `O=C(NO)c1ccc(CC(=O)N(CCO)c2ccccc2)cc1`, the Potency entry is “inactive”.

The values above are taken from PubChem BioAssay (NCATS).
